Source: PubChem BioAssay AID463173 (ICCB-Longwood Screening Facility, Harvard Medical School, 2010)
The whole screen tested about 52,000 compounds, of which about 4,300 (8.3%) were called active. Cut-off read from the data, not from the text of the source: active = survival mostly below about 52% (no sharp cut-off); inactive = mostly above about 56%. What follows is part of a selection rich in actives, with near analogues and random picks from the rest.

Test system: DeltatarO mutant
Assay: growth inhibition of S. aureus wild type versus tarO mutant, primary screen, teichoic acid synthesis inhibitors, RN4220, OD600 (AID 463173)
Conditions: OD600, 18 h, hits give low values, screened at 18.75 µg/mL (by protocol)

SMILES	survival
Cc1ccccc1CN1c2ccccc2-c2nc(SCC(=O)c3ccccc3)ncc2S1(=O)=O	102% (inactive)
CC(C)c1ccc(NC(=O)C2(C)Cc3ccccc3C(=O)O2)cc1 (stereo not given)	106% (inactive)
CCCN1CCN(CCCNC(=O)c2cc3c(s2)-c2c(C)cccc2OC3)CC1	127% (inactive)
COc1cccc(CNc2ccc3c(c2)ncn3C)c1OC	122% (inactive)
CC(CNC(=O)Cn1ccc2cc(S(=O)(=O)N3CCCCCC3)ccc21)c1ccccc1 (stereo not given)	109% (inactive)
CCC(=O)/C=C1/Sc2ccc(C)cc2N1CC	97% (inactive)
CC(C)(C)NC(=O)c1c(N)no[n+]1[O-]	92% (inactive)
CCC1CN(S(=O)(=O)c2cc(-c3cc(C)no3)ccc2C)c2cc(Cl)ccc2O1 (stereo not given)	75% (inactive)
NC(=O)C1CCN(C(=O)C2CCN(S(=O)(=O)c3ccc(-n4cnnn4)cc3)CC2)CC1	97% (inactive)
CSc1nc(-c2ccc(Cl)cc2)nn1C(C)=O	57% (inactive)
CCOC(=O)c1cc2c(=O)n3ccccc3nc2n(C)c1=NC(=O)c1c(-c2ccccc2Cl)noc1C	141% (inactive)
COc1ccc(NC(=O)CCSc2nc(-c3ccco3)cc(C(F)(F)F)n2)cc1	57% (inactive)
CC(C)CCNC(=O)CN1C(=O)CSc2ccc(S(=O)(=O)N3CCC(C)CC3)cc21	72% (inactive)
COc1ccc(C2CC(=O)N(Cc3ccc(F)cc3)c3ccccc3S2)cc1 (stereo not given)	28% (active)
COc1ccc(NC(=O)Cn2c(=O)n(Cc3ccccc3)c(=O)c3oc4ccccc4c32)cc1Cl	85% (inactive)
COc1ccc2c(c1)c1c(c(=O)n(CCc3ccccc3)c(=O)n1Cc1ccc(F)cc1)n2C	6% (active)
Cc1cn2c(=O)cc(COC(=O)COc3ccc(C)c(C)c3)nc2s1	67% (inactive)
CCN(CC)S(=O)(=O)c1nnc(NC(=O)COc2ccccc2F)s1	103% (inactive)
COc1ccc(C(=O)N2CC(=O)Nc3ccc(Br)cc3C2c2ccc(F)cc2)cc1OC (stereo not given)	48% (inactive)
COc1ccccc1CNC(=O)CCCc1nnc2n(CC(C)C)c(=O)c3sccc3n12	95% (inactive)
CCCCC(=O)N1CCc2cc(OC)c(OC)cc2C1COc1ccc(C(=O)OCC)cc1 (stereo not given)	70% (inactive)
Cc1c(NC(=O)c2sc3ccccc3c2Cl)cccc1-c1nc2ccccc2o1	53% (inactive)
Cc1ccc(C)c(OCCn2c(CCNC(=O)C3CCCCC3)nc3ccccc32)c1	59% (inactive)

SMILES	survival
CCOc1ccc(C(=O)Nc2nnc(S(=O)(=O)Nc3ccccc3)s2)cc1	34% (active)
COc1cccc(Oc2nc(C)nc3c2oc2ccccc23)c1	25% (active)
COC(=O)CSc1nnc2n(-c3ccccc3)c(=O)c3c4c(sc3n12)COC(C(C)C)C4 (stereo not given)	123% (inactive)
COc1cccc(C2C3CN(C(C)=O)CC=C3C(C#N)=C(N)C2(C#N)C#N)c1 (stereo not given)	93% (inactive)
CCCNC(=O)c1ccc2c(c1)ncn2-c1ccc(C)cc1C	75% (inactive)
Cc1noc2ncnc(N3CCCC(C(=O)NCCC(C)C)C3)c12 (stereo not given)	88% (inactive)
CN1CCN(C(CNC(=O)C(=O)Nc2ccc(Cl)cc2)c2cccnc2)CC1 (stereo not given)	86% (inactive)
COC(=O)c1ccccc1NC(=O)c1nc(SCc2ccccc2C)ncc1Cl	79% (inactive)
CCOC(=O)C1CCN(S(=O)(=O)c2cc3c4c(c2)CC(=O)N4CCC3)CC1	83% (inactive)
COc1ccc(CCCc2n[nH]c(=S)o2)c(C)c1	94% (inactive)
COc1cc(-c2noc(CN3CCN(c4cccc(Cl)c4)CC3)n2)cc(OC)c1OC	77% (inactive)
Cc1nc2ccn(Cc3cccs3)c(=O)c2cc1C(=O)N1CCN(c2ccccc2)CC1	83% (inactive)
CCOC(=O)c1ccccc1NC(=O)Cc1c(C(=O)O)c(C)cn1C	17% (active)
Cc1ccc(-n2c3nc(=O)n(C)c(=O)c-3cc3ccccc32)c(C)c1	99% (inactive)
Cc1ccc(NC(=O)C2CCCN(S(=O)(=O)c3cccc4nsnc34)C2)c(C)c1 (stereo not given)	83% (inactive)
CCOC(=O)c1[nH]c2c(c1Cc1ccccc1C)C(=O)CC(c1cc(OC)ccc1OC)C2 (stereo not given)	82% (inactive)
CCS/C(=C(\C#N)C(N)=O)c1ccc(-c2ccccc2)[nH]1	59% (inactive)
Cc1nc2nc(NCc3ccccc3Cl)[nH]n2c(=O)c1Cc1ccccc1	83% (inactive)
CCOC(=O)C1=C(CS(=O)(=O)c2cccc(C(F)(F)F)c2)NC(=O)NC1c1cccc(OC)c1 (stereo not given)	48% (inactive)
N=C(N=Nc1c(O)n(Cc2ccccc2)c2ccccc12)SCC(=O)Nc1ccccc1	23% (active)
Cc1cc(Cl)ccc1OCC(=O)N1CCC(c2nc3ccccc3s2)CC1	21% (active)
CCNC(=O)c1nn(-c2ccccc2C)nc1CO	106% (inactive)
COc1ccccc1CNS(=O)(=O)c1cc(Br)cc2c1N(C(C)=O)C(C)C2 (stereo not given)	53% (inactive)

SMILES	survival
CCCCCC(=O)N1c2ccccc2C(C)(c2ccccc2)CC1(C)C (stereo not given)	-2% (active)
CC1(c2ccccc2)CC(C)(C)N(C(=O)c2ccccc2Cl)c2ccccc21 (stereo not given)	-4% (active)
COc1cccc(OCc2cc(=O)n3cc(C)sc3n2)c1	40% (active)
Cc1cccc(NC(=O)Cn2c(=O)n(CCC(=O)N3CCc4ccccc4C3)c(=O)c3ccccc32)c1	88% (inactive)
CCc1cccc(NC(=O)Cn2nc(-c3ccc(OC)cc3)ccc2=O)c1	83% (inactive)
NC(=O)Cn1cc(F)c(=O)[nH]c1=O	87% (inactive)
O=C(Cn1c(=O)n(-c2ccccc2Cl)c(=O)c2sc3ccccc3c21)NC1CCCCC1	109% (inactive)
COC(=O)CC(=O)CSc1nc(C)cc(C(F)(F)F)c1C#N	83% (inactive)
On1c2c(c3c4nonc4ccc31)CCCC2	0% (active)
CC(C)(C)C(=O)NCCc1nc2ccccc2n1CCCCOc1ccccc1	41% (active)
COc1ccc(NC(=O)c2sc3nc(C)c(C(=O)Nc4ccc(C)cc4C)c(-c4ccc(C)o4)c3c2N)cc1	51% (inactive)
Cc1ccc2c(c1)c(=O)c1ccccc1n2CCCC(=O)Nc1ccc(C)c(F)c1	105% (inactive)
Cc1ccc(NC(=O)Cn2c(=O)ccc3cc(S(=O)(=O)N4CCC(C)CC4)ccc32)cc1C	71% (inactive)
C=CCC(NCc1ccco1)c1ccccc1 (stereo not given)	69% (inactive)
Cc1cc(C)n(-c2nc(C)c(C)c(=O)n2CC(=O)Nc2ccc(OC(F)(F)F)cc2)n1	90% (inactive)
COc1ccc(CN(C(=O)Nc2cccc(Cl)c2)c2ccccn2)cc1OC	92% (inactive)
Cn1c(NCc2ccccc2F)nc2ccccc21	93% (inactive)
COc1cccc(Nc2nc3ccc(C)cc3nc2-n2nc(C)cc2C)c1	88% (inactive)
CCOC(=O)c1[nH]c(C)c(C(=O)NCc2ccc(F)cc2)c1C	79% (inactive)
Cc1cccc(NC(=O)Nc2ccc(Br)cc2)n1	126% (inactive)
CC1=C(c2ccc(C)c(C)c2)S(=O)(=O)N=C1N1CCC(C(=O)Nc2cccc(F)c2)CC1	79% (inactive)
COc1ccc(-c2cc3nc(-c4ccccc4)cc(C(F)(F)F)n3n2)cc1	58% (inactive)
Cn1c(C(O)c2ccccc2)n[nH]c1=S (stereo not given)	93% (inactive)

SMILES	survival
COc1ccc(N2CCN(S(=O)(=O)c3ccc(CC(C)C)cc3)CC2)cc1	56% (active)
COc1ccc(Cl)cc1Nc1sc(C(=O)c2ccccc2)c(N)c1C(=O)Nc1ccccc1	103% (inactive)
COc1ccc(NC(=O)c2cc(C3CC3)nc3c2c(C)nn3-c2ccccc2)cc1	53% (inactive)
Cc1c(C(=O)OCCOc2ccccc2)[nH]c2c1C(=O)CC(c1ccc(C(C)(C)C)cc1)C2 (stereo not given)	70% (inactive)
Cc1cc(Nc2cccc(C(F)(F)F)c2)nc2ccc(NC(=O)c3cccc(Cl)c3)cc12	92% (inactive)
c1ccc2[nH]c(CN3CCCCC3)nc2c1	59% (inactive)
Cc1cccc(NC(=O)c2ccccc2)n1	93% (inactive)
COc1cc(-c2noc(-c3ccc(N4CCOCC4)c([N+](=O)[O-])c3)n2)cc(OC)c1OC	66% (inactive)
CCN(CC)C(=O)Cn1c(=O)sc2ccccc21	85% (inactive)
CCN(CC)c1cc(C)c2cc(NC(=O)c3cc(OC)cc(OC)c3)ccc2n1	59% (inactive)
Cc1ccc(Nc2c(-c3ccc(C)cc3)nc3ccc(C)cn23)cc1	117% (inactive)
COc1cccc(NC(=O)/C(C#N)=C\c2cn(Cc3ccc(C)cc3)c3ccccc23)c1	90% (inactive)
COc1ccc(C2C=C(c3ccc(C)cc3)Nc3c(C(=O)Nc4ccccc4)cnn32)cc1 (stereo not given)	53% (active)
COc1cccc(-c2ccc3c(N)c(C(=O)c4ccc(F)cc4)sc3n2)c1	17% (active)
COc1cc(C(=O)NC(c2ccc(Cl)cc2)c2cc(Cl)c3cccnc3c2O)cc(OC)c1OC (stereo not given)	85% (inactive)
Cc1ccc(-n2ncc3c(NCCC4=CCCCC4)ncnc32)cc1	20% (active)
CCOC(=O)c1ccc(NC(=O)c2ccc(-c3cccc(Cl)c3C)o2)cc1	37% (active)
Cc1ccc2c(c1)c(=O)c1ccccc1n2CCCC(=O)Nc1ccc(Cl)cc1C	45% (active)
Cc1ccc(Nc2cc(C)nc3nc(Cc4ccc(Cl)cc4)nn23)cc1	52% (inactive)
Cc1cccc(NC(=O)Cn2c(=O)oc3cc(S(=O)(=O)NC4CCCC4)ccc32)c1	82% (inactive)
COc1cc2ccccc2cc1C(=O)Nc1cc(-c2nc3ccccc3o2)ccc1C	111% (inactive)
